# Inconclusive results are not listed. Active and inactive are the calls of the source. The call rests on the fitted dose curve; in most records, active means well fitted cell-killing curve with a large enough effect; inconclusive means small, poorly fitted or top-dose-only effect, or effect the other way; inactive means no such curve, though single readings can be large or run the other way.
# Test: Viability qHTS for spleen associated tyrosine kinase inhibitor (SYKi) drug resistant MV4-11 cells (AID 1963824); further: nearly all actives have a fitted effect of over 35% in size
# Details: SYKi-resistant MV4-11 viability, CellTiter-Glo, 72 h; series mostly up to 45 µM
# Procedure, shortened: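 SYK inhibitor-resistant MV4-11 AML cells, 500 per well, added to predispensed compounds and incubated 72 hr at 37 C, 5% CO2. Viability measured by CellTiter-Glo luminescence after 10 min at room temperature.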
# Potency means the concentration at half of the fitted maximal effect.
row,Compound,Potency
1,Cc1cc(Nc2cc(C)c(C#N)c(NC(C)CCCC(C)(C)O)n2)n[nH]1 (stereo not drawn),0.411 µM (active)
2,CCCN(CCC)C(=O)C(CCC(=O)OCCCN1CCN(CCOC(=O)Cc2c(C)n(C(=O)c3ccc(Cl)cc3)c3ccc(OC)cc23)CC1)NC(=O)c1ccccc1 (stereo not drawn),20.6 µM (active)
3,C/C=C/C=C/C(=O)OC1CC/C=C/C(O)C(O)C(CCC)OC1=O (stereo not drawn),inactive
4,O=C(OC[C@H]1O[C@@H](Oc2ccccc2COC(=O)C2(O)C=CCCC2O)[C@H](O)[C@@H](O)[C@@H]1O)c1ccccc1 (stereo partly drawn),inactive
5,CCOC(=O)C1=CCCCC1S(=O)(=O)Nc1ccc(F)cc1Cl (stereo not drawn),16.6 µM (active)
6,CC(=O)O[C@H]1C(=O)[C@@]2(C)[C@H]([C@H](OC(=O)c3ccccc3)[C@]3(O)C[C@H](OC(=O)[C@H](O)[C@@H](NC(=O)c4ccccc4)c4ccccc4)C(C)=C1C3(C)C)[C@]1(OC(C)=O)CO[C@@H]1C[C@@H]2O,0.0044 µM (active)
7,CC(C)n1cnc2c(NCc3cccc(C(F)(F)F)c3)ncnc21,20.6 µM (active)
8,C[C@@H]1O[C@@H](O[C@H]2[C@@H](OC(=O)[C@]34CCC(C)(C)CC3C3=CCC5[C@@]6(C)C[C@H](O)[C@H](O[C@@H]7O[C@H](CO)[C@@H](O)[C@H](O)[C@H]7O[C@@H]7OC[C@@H](O)[C@H](O)[C@H]7O)[C@@](C)(C(=O)O)C6CC[C@@]5(C)[C@]3(C)CC4)OC[C@H](O)[C@@H]2O)[C@H](O)[C@H](O)[C@H]1O[C@@H]1OC[C@@H](O)[C@H](O)[C@H]1O (stereo partly drawn),1.38 µM (active)

# Source: PubChem BioAssay (NCATS)
